Bioassay records: PubChem BioAssay, National Center for Advancing Translational Sciences (NCATS)
In the library only some 4.6% were active in any assay of this set; here they are far more common.
D1 antagonist: human D1 dopamine receptor antagonism; P21728; HEK293 TREx D1 cells, calcium flux, dopamine EC80; stronger effect = lower value; activity change, negative = inhibition, % at 10 µM; hit rate 3.2% among 360,000; AID 504652; in the data active means activity change below about -30%
Target sequence (P21728 whole entry, looked up): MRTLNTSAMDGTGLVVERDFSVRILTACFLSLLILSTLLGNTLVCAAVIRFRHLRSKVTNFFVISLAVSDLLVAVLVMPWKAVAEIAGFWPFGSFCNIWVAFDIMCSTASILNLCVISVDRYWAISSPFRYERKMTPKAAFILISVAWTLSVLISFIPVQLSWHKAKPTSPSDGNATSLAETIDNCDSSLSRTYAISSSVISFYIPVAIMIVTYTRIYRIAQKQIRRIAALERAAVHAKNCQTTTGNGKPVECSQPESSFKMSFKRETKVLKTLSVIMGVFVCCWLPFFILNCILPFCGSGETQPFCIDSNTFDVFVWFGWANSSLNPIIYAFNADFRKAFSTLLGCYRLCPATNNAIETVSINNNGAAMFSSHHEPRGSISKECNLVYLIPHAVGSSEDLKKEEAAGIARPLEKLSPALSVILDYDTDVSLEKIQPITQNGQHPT
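Compound effects on dopamine-evoked calcium signalling were measured in tetracycline-induced HEK293 Trex D1 cells. Dopamine at EC80 followed a 180 s compound pre-read, and fluorescence was tracked kinetically for 180 s more.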
D1 potentiator: human D1 dopamine receptor positive modulation | P21728 | HEK293 TREx D1 cells, calcium flux, dopamine EC20 potentiation | potentiation, % at 10 µM | hit rate 0.036% among 360,000; in the data active means potentiation above about 30%
D1 agonist: activates the human D1 dopamine receptor. P21728. HEK293 T-REx D1 cells, calcium flux, agonist mode. activation, % at 2 µM. hit rate 1% among 360,000
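Tetracycline-induced HEK293 TREx D1 cells, force-coupled to calcium signalling, were dye-loaded with a no-wash calcium kit. Compound was pin-added after a 10 s baseline. Fluorescence was read kinetically at 1 cycle/s for 180 s, with calcium rises flagged as agonism.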
TRHR enhancer: TRH receptor (human) allosteric enhancement | enhancement, % at 2 µM | hit rate 0.66% among 360,000 | P34981 | TRHR cells, fluo-8 calcium fluorescence, EC20 TRH enhancement; in the data active means enhancement above about 30%
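TRHR-expressing cells loaded with fluo-8 calcium dye were read kinetically (ex 480/em 530) during compound addition, then stimulated with an EC20 of TRH (10 nM final). Enhancement of the Gq-mediated intracellular calcium response was scored.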
TRHR ag: activates the human TRH receptor; activation, % at 2 µM; TRHR cells, calcium flux fluo-8, FDSS agonist mode; hit rate 0.18% among 360,000; AID 493084
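Agonist-mode FDSS calcium read (Ex 480/Em 530, 1 s cycles) in 1536-well TRHR cells with fluo-8 dye, after 10-cycle baseline and 23 nL compound addition; TRH at EC20 (10 nM final) added afterwards for the enhancer phase.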
A number is an active result; n = inactive; ! = not confirmed by another sample. Unless noted, no stated cut-off is given here; in the data, active means activation above about 30%; inactive means the rest.

SMILES	D1 antagonist	D1 potentiator	D1 agonist	TRHR enhancer	TRHR ag
O=C(COc1cccc(Cl)c1)NCC(c1cccs1)N1CCOCC1 (stereo not given)	-35	n	n	n	n
N#Cc1nc(-c2ccc(Cl)cc2)oc1NCC1CCCO1 (stereo not given)	n	n	n	n	n
CCN(CC)c1ccc2cc(S(=O)(=O)c3ccc(Cl)cc3)c(=O)oc2c1	n	n	272	n	110
CCOC(=O)c1c(N2C(=O)CC(Sc3ccccc3C(=O)O)C2=O)sc2c1CCCC2 (stereo not given)	n	n	n	n	n
CC(C)(C)OC(=O)N1CCC(c2c(C(=O)Nc3cccc(C(F)(F)F)c3)cnn2-c2ccc(F)cc2F)CC1	n	n	n	n	n
CC(=O)Nc1ccc(C(=O)OCC(=O)c2cccc([N+](=O)[O-])c2)cc1	n	n	n	n	n
CN1CCN(C(=O)/C=C/c2ccc([N+](=O)[O-])o2)CC1	-32	n	n	n	n
N#Cc1c(N)nc(SCc2ccncc2)c(C#N)c1-c1cccs1	-34	n	n	n	n
c1ccc(Cn2c(NCc3ccco3)nc3ccccc32)cc1	-36	n	n	n	n
CN1CCN(S(=O)(=O)c2ccc(NC(=S)NC(=O)c3ccc(Cl)cc3)cc2)CC1	-57	n	30	n	n
Cc1occc1C(=O)N1CCCC(CO)(Cc2ccc(F)cc2F)C1 (stereo not given)	n	n	n	n	n
O=C1S/C(=C/c2ccc(N3CCOCC3)o2)C(=O)N1Cc1ccc(F)cc1	n	n	83	n	35
CC(C)NCCCCOc1ccc(Br)cc1Cl	n	n	49.8	n	n
Cc1cccn2c(=O)c(C=Nc3ccc(Cl)cc3)c(NCCO)nc12	n	n	n	n	n
COc1ccc(Br)c(OC)c1C(=O)NC(=O)Nc1c(F)cccc1F	n	n	n	n	n
Cc1cc(-c2ccc(C)c(S(=O)(=O)NCCc3ccc(S(N)(=O)=O)cc3)c2)on1	-63.5!	n	n	n	n
Cc1cc(C)c(S(=O)(=O)NCCC2CCCN2C)c(C)c1 (stereo not given)	-30	n	n	n	n
C#CC[N+]1(CC#Cc2ccc(C#CC[N+]3(CC#C)CCOCC3)cc2)CCOCC1	-81	n	n	n	n
O=C(c1ccccc1)c1c2c(cc3sc4ccccc4[n+]13)-c1cccc3cccc-2c13	n	n	242	n	79
COc1ccc(-c2[nH]ncc2CNCc2cc(C)n(C)n2)c(F)c1	n	n	n	n	n
CCOc1cc2c(cc1C=O)OC(C)C2 (stereo not given)	n	n	n	n	n
CC(c1ccccc1)C1CC(=O)N(CC(=O)O)C1=O (stereo not given)	-32.3	n	n	n	n
CCOC(=O)/C=c1\s/c(=C\c2ccc3cc(OC)ccc3c2)c(=O)n1CC(=O)NCC1CCCO1 (stereo not given)	n	n	n	n	n
Cc1ccc(S(=O)(=O)N/N=C/c2ccc(C(=O)O)cc2)cc1	n	n	n	n	n
Cc1cc2c(=O)n(CC(=O)N3CCN(c4ccccc4)CC3)cnc2s1	n	n	n	n	n
SMILES	D1 antagonist	D1 potentiator	D1 agonist	TRHR enhancer	TRHR ag
O=C(NCc1ccc(Cl)cc1)c1ccc2c(=O)n(CC3CCCO3)c(=S)[nH]c2c1 (stereo not given)	n	n	n	n	n
CCC(C)c1ccc(NC(=S)NC2CCN(Cc3ccccc3)CC2)cc1 (stereo not given)	n	n	n	n	n
O=C(Nc1ccc(S(=O)(=O)N2CCCC2)cc1)C1CCCCC1	n	n	n	n	n
O=C(N/N=C/c1cc([N+](=O)[O-])ccc1Cl)c1cc(-c2ccccc2)nc2ccccc12	-47	n	n	n	n
Cc1onc(-c2ccccc2)c1C(=O)NNC(=S)NC(=O)c1ccc(Br)cc1	n	n	134	n	n
CCCC(=O)NC(=S)Nc1cccc(-c2nc3ncccc3o2)c1	n	n	n	n	n
O=C(COc1cccc2ccccc12)N/N=C/c1ccccc1OCc1ccc(C(=O)O)cc1	n	n	36.2	n	n
COc1ccc(-c2nn(-c3ccccc3)cc2/C=N/NC(=O)c2cccc(S(=O)(=O)Nc3ccccc3Cl)c2)cc1	-36	n	n	n	n
Cc1ccc(Cn2ccc(NC(=O)CCSc3nc(-c4ccco4)cc(C(F)(F)F)n3)n2)cc1	n	n	n	39.4	n
CC(=O)CC(=O)NC(=NC1CCCCC1)Nc1nc(C)cc(C)n1	n	n	n	n	n
Cc1cc(-c2ccc(C)c(S(=O)(=O)Nc3ccccc3C(F)(F)F)c2)on1	-36	n	n	n	n
O=C1CC(=C(c2ccccc2)c2ccccc2)C(=O)N1CCCCN1CCN(c2ccccc2)CC1	-57	n	n	n	n
O=C(NCc1ccco1)c1ccc(S(=O)(=O)N2CCCc3ccccc32)cc1	-32	n	n	n	n
CCOC(=O)Cn1c(=O)oc2cc(S(=O)(=O)Nc3ccc(F)cc3)ccc21	-66	n	77	n	n
N#Cc1c(NC(=O)Cn2cnc3ccccc3c2=O)oc(-c2ccccc2)c1-c1ccccc1	-55	n	n	n	n
NS(=O)(=O)c1ccc(CCNC(=O)C2CCN(S(=O)(=O)c3c(Cl)cccc3Cl)CC2)cc1	n	n	n	36	n
CCCN(CCC)c1nc(-c2ccccn2)nc2ccccc12	n	n	n	n	n
Cc1nc(-c2ccccc2)sc1C(=O)Nc1ccc(S(N)(=O)=O)cc1	n	n	n	n	n
O=C(NC1=NCCS1)c1cccc(S(=O)(=O)N2CCc3ccccc32)c1	n	n	n	n	n
O=c1c2cc(NC(=S)NC3CC3)ccc2nc2n1CCCCC2	-38	n	n	n	n
COc1ccc(-c2nc(=S)c3ccc4ccccc4c3[nH]2)cc1	-68	n	n	n	n
CC1CCc2sc(C(=O)Nc3ccc(N4CCOCC4)cc3)cc2C1 (stereo not given)	n	n	n	n	n
CCN1CCN(Cc2c(O)ccc3c2O/C(=C\c2ccccc2)C3=O)CC1	n	n	51	n	n
O=C(Nc1cccnc1)c1ccccc1Oc1ccccc1	n	n	n	n	n
COc1ccccc1C1=NC(c2ccc(C)cc2)N=C1C (stereo not given)	n	n	n	n	n
CSC1=NC(C)(C)CC2(C)Nc3ccccc3N12 (stereo not given)	-32.4	n	n	n	n
CCOC(=O)/C(=C/C=C1\Sc2cc(C)c(C)cc2N1CC)C(C)=O	n	n	348.5	n	249.5
CC(C)OC(=O)CN1C(=O)S/C(=C/c2ccc(N3CCCCC3)o2)C1=O	n	n	61	n	n
